Sampled rows, rich in hits. Any-hit rate of the full collection: about 6.6%.
BoNT-A LC inh2: inhibitors of Botulinum neurotoxin A light chain protease | inhibition, % at 10 µM | 360,000 compounds, 0.17% hits | multiplex microsphere protease substrate cleavage, flow cytometry
Mtb FBA inh: inhibitors of M. tuberculosis fructose-bisphosphate aldolase; P9WQA3; purified M. tuberculosis FBA, fluorescence read-out; inhibition, % at 1 µM; 360,000 compounds, 2.3% hits; in the data active means inhibition above about 27%
Target sequence (P9WQA3 whole entry, looked up): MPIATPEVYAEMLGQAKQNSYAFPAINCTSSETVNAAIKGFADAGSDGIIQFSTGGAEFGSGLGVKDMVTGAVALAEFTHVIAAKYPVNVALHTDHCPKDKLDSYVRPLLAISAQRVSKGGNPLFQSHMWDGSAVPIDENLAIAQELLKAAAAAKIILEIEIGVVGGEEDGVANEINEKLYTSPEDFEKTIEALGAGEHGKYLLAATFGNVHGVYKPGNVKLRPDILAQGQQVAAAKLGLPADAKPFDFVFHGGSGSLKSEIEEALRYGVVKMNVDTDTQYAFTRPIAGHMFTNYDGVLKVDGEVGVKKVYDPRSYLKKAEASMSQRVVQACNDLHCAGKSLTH
Autofluor counter: compound fluorescence in toxin protease inhibitor counterscreen; compound autofluorescence counterscreen, microsphere flow cytometry; active compounds read high; fluorescence intensity (no concentration beside the values); 360,000 compounds, 3.1% hits; AID 624483; in the data active means fluorescence intensity above about 16000; inconclusive means no clear call, values can overlap the other calls
GDH-TPI inh: GDH-TPI coupled enzyme inhibition counter-screen; GDH-TPI coupled enzyme counterscreen, NADH absorbance; AID 588335; 360,000 compounds, 1.2% hits; inhibition, % at 4.8 µM; in the data active means inhibition above about 30%
Anthrax LF prot: blocks Bacillus anthracis lethal factor protease | P15917 | multiplex microsphere protease cleavage assay, LF | inhibition, % at 10 µM | 360,000 compounds, 0.12% hits
BoNT F protease: inhibitors of Botulinum neurotoxin F light chain protease | 360,000 compounds, 0.22% hits | AID 588497 | inhibition, % at 10 µM | Multiplex microsphere protease cleavage assay, flow cytometry; in the data active means inhibition above about 35%, passing the limit was not always enough; inconclusive means no clear call, values can overlap the other calls
Large screens that a line does not name were inactive. Unless noted, no stated cut-off is given here; in the data, active means inhibition above about 30%; inconclusive means no clear call, values can overlap the other calls; inactive means below that.

CC1(C)NC(=O)N(CC(O)COc2ccccc2C(=O)Nc2ccccc2)C1=O (configuration not stated)	Autofluor counter 23718
CN1C(=O)C(=Cc2ccccc2Oc2ccc(Cl)cc2)C(=O)N(C)C1=O	Mtb FBA inh 131
CN(C)/C=N/c1ncc(C(=O)c2ccc3ccccc3c2)s1	Autofluor counter 23850
COc1cc(C(=O)NCCc2ccc(F)cc2)c([N+](=O)[O-])cc1OC	none
CCCN1CCCc2cc(CN(CCCN3CCOCC3)C(=O)Nc3ccc(OCC)cc3)ccc21	Autofluor counter 22682
OCc1ccc(-c2cccc3nccn23)cc1	Mtb FBA inh active
O=C(Nc1ccc(Br)cc1)c1cccc(N2C(=O)C3CCCCC3C2=O)c1 (configuration not stated)	none
CCc1cccc(OCCCN2C(=O)NC(C)(C)C2=O)c1	Autofluor counter 22570
COc1ccccc1C(=O)NC(=O)COC(=O)c1cccc(NC(C)=O)c1	none
COc1ccccc1/C=C/C=N/NC(=O)CC1C(=O)NN=C1C (configuration not stated)	GDH-TPI inh 37
CC(C)Cc1nc2oc3c(NCCCN4CCOCC4)ncnc3c2c2c1CCC2	Autofluor counter 23301
COc1ccc(CCCNC(=O)C2(C)Cc3c(-c4ccc5c(c4)OCO5)ccnc3O2)cc1 (configuration not stated)	none
CC1(C(=O)Nc2cccc(-n3cnnn3)c2)Cc2ccccc2C(=O)O1 (configuration not stated)	none
Cc1c(NC(=O)C(C)N(c2ccccc2)S(C)(=O)=O)c(=O)n(-c2ccccc2)n1C (configuration not stated)	none
CCCNC(=O)NC(=O)COC(=O)c1oc2ccc(OCC)cc2c1C	none
O=C(NCc1cnn(-c2ccccc2)c1)C1CCC(=O)N(C2CC2)C1 (configuration not stated)	none
O=C(N/N=C/c1c(O)n(CCC2=CCCCC2)c(=O)[nH]c1=O)c1ccccc1	GDH-TPI inh 34
Fc1ccc(CNc2ncnc3c2cnn3-c2ccccc2)cc1	BoNT F protease inconclusive
O=C(CSc1nc(-c2ccco2)cc(C(F)(F)F)n1)NCC1CCCO1 (configuration not stated)	GDH-TPI inh 31
Cc1cccc(C)c1NC(=O)CN1C(=O)NC(C)(C2CC2)C1=O (configuration not stated)	none
Cn1c(C(=O)NCc2ccccn2)cc2c(=O)n3ccccc3nc21	Mtb FBA inh 196
Cc1nc2ccccc2c(=O)n1NC(=O)c1cccc([N+](=O)[O-])c1	none
CCOc1ccc(OCc2cccc(C(=O)Nc3ccc(CN4CCCCC4)cc3)c2)cc1	none
COCCNC(=O)C1CCCN(C(=O)c2sc(-c3ccccc3)nc2C)CC1 (configuration not stated)	none
O=C(Nc1nnc(-c2ccncc2)o1)c1cccc(N2C(=O)CCC2=O)c1	GDH-TPI inh 38
CCCn1nnnc1-c1cccc(Cl)c1	Autofluor counter 20165
Cc1onc(-c2ccccc2Cl)c1C(=O)OCn1nnc2ccccc2c1=O	none
COc1ccccc1CC(=O)NC1CCCCCC1	none
COC(=O)c1ccc(C(=O)OC)c(NC(=O)Cc2cccs2)c1	none
COc1ccccc1-n1c(SCC(N)=O)nnc1-c1ccc(S(=O)(=O)N2CCCCC2)cc1	Autofluor counter 22234
COc1ccc2c(c1OC)C(=O)OC2CC(=O)c1ccc(N(C)C)cc1 (configuration not stated)	GDH-TPI inh 31
O=C(Nc1cccnc1)Nc1ccc(Br)cc1Cl	Autofluor counter 16594
COc1ccccc1N1CCN(C(=O)C(C)N(c2ccccc2)S(C)(=O)=O)CC1 (configuration not stated)	BoNT-A LC inh2 inconclusive, Autofluor counter 21669
CCc1ccc(NC(=O)NCC2CCN(c3ccc(OC)cc3)C2)cc1 (configuration not stated)	none
Cc1ccsc1/C=C(\C#N)C(=O)NCc1ccco1	GDH-TPI inh 32.2
C[C@H](CO)N1C[C@H](C)[C@@H](CN(C)C(=O)C2CCCCC2)OCc2cn(nn2)CCCC1=O	none
CC(=O)NC1(C(F)(F)F)NC(=O)N(CC(C)C)C1=O (configuration not stated)	none
CCOC(=O)Nc1ccc(S(=O)(=O)NCCCN2CCOCC2)cc1	Autofluor counter 17393
NS(=O)(=O)c1ccc(CNC(=S)Nc2ccc(Cl)c(Cl)c2)cc1	none
CCCC1S/C(=N/N=C/c2ccco2)NC1=O (configuration not stated)	none
Cc1ccc(C2=N/C(=C/N3CCOCC3)C(=O)O2)cc1	GDH-TPI inh 38
Clc1ccc2c(c1)-c1ccccc1C1=NCCN12	Mtb FBA inh 51
C/C(=N\NC(=O)c1ccccc1O)c1c(O)n(Cc2ccccc2)c(=O)[nH]c1=O	Autofluor counter inconclusive, GDH-TPI inh 47
O=C1CSC(c2ccccn2)N1c1ccccc1 (configuration not stated)	Autofluor counter 21482
O=S(=O)(NCCSc1ccccn1)c1ccc(Br)cc1	none
CCc1ccc[n+](-c2[nH]c(=O)sc2/C=N/N=C(\[O-])c2ccncc2)c1	none
CCOC(=O)/C(=N\Nc1ccccc1)P(=O)(c1ccccc1)c1ccccc1	GDH-TPI inh 51.0, BoNT F protease inconclusive
COc1ccc(/C=C(\NC(=O)c2ccc(OC)cc2)C(=O)Nc2ccccc2C(=O)O)cc1	GDH-TPI inh 31
CCC(CC)C(=O)NCCc1ccc(S(N)(=O)=O)cc1	Autofluor counter 21021
COc1ccc(CNC(=O)[C@H](CCSC)NC(=O)N2CCn3c2nc2ccccc23)cc1	none
COc1cc(/C=N/NC(=O)c2ccc3c(c2)OCCO3)cc(Cl)c1O	none
COCC(C)N=C1NN=C(c2c[nH]c3ccccc23)CS1 (configuration not stated)	none
Cc1noc(C)c1C(=O)OCC(=O)c1cc(C)n(Cc2ccccc2Cl)c1C	Autofluor counter 22970
O=C(COC(=O)/C=C/c1cccc(C(F)(F)F)c1)Nc1cccc(S(=O)(=O)NC2=NCCC2)c1	none
CCOCCn1c(CN2CCCC(C)C2)nc2c1c(=O)n(C)c(=O)n2C (configuration not stated)	none
COC(=O)[C@H](CCSC)NC(=O)NCc1ccc(S(N)(=O)=O)cc1	none
COC(=O)c1c(-c2ccc(OC)cc2)oc2ccccc12	Mtb FBA inh 134.3
COc1cc(C(=O)OCCc2cc3ccccc3c(=O)o2)cc(OC)c1OC	none
CC(=O)Nc1ccc(NC(=O)CN(c2cccc(C(C)=O)c2)S(C)(=O)=O)cc1	none
CC1C2=C(CC(C)(C)CC2=O)NC2=C1C(=O)CC(C)(C)C2	Mtb FBA inh active
O=C(O)c1ccc(-n2cccc2/C=N\NC(=O)c2cc3cc(Br)ccc3o2)cc1	GDH-TPI inh 35.9
CCCCSCc1nc2nc(Cl)c(Cl)nc2[nH]1	GDH-TPI inh 35
CCCc1cc(=O)oc2cc(OC(C)C(=O)NCCCn3ccnc3)ccc12 (configuration not stated)	none
Cc1c(Br)ccc(NC(=O)CCN2C(=O)C3C4CCC(C4)C3C2=O)c1C (configuration not stated)	BoNT-A LC inh2 inconclusive, Autofluor counter 23010
CCCCc1cc(=O)oc2cc(OCC(=O)NCc3ccccn3)ccc12	none
O=C(O)c1cccc(NS(=O)(=O)c2cccc3nsnc23)c1	Autofluor counter 19434

Bioassay records as filed in PubChem.
